# Test results taken from ChEMBL document CHEMBL3988442, “University of Dundee, Small-Polar-MMV Screening Library” (2021).
# Screen size: about 69,000 compounds; about 1,000 (1.4%) showed an effect of 50% or more. Only a selection was taken, and strong results are over-represented in it overall.
# Tested on: Leishmania donovani
# Test: Leishmania intramacrophage assay
# Type: functional, organism-based
# Parameters: scale not given: in the data most compounds retested in dose-response had high values
compound,measurement,setting,value
Cc1nc(C)n(CC2CCCN(Cc3ccc(C(N)=O)cc3)C2)n1 (configuration not stated),Percent Effect,"30 µM, 30.03 µM",-3.523%
Cc1ccc(F)c2c1N(C(=O)c1cn(CC(=O)N(C)C)nn1)CCC2,Percent Effect,"30.3 µM, […]",-28.86%
CCCSCC(=O)NS(=O)(=O)c1ccc2c(c1)OCCO2,Percent Effect,"30 µM, 30.03 µM",12.46%
O=C(O)C(F)(F)F.O=C(O)C(F)(F)F.c1c(CN2CCCC2)nc2n1CCN(C1CCOCC1)C2,Percent Effect,"30.3 µM, […]",25.13%
Cc1ccc(-c2ccccc2CC2(C(=O)NC(C)C)CCCNC2)cc1 (configuration not stated),Percent Effect,"30.3 µM, […]",53.92%
CC(C)NC(=O)C1(Cc2ccccc2-c2cncnc2)CCCNC1 (configuration not stated),Percent Effect,"30.3 µM, […]",16.97%
CC(C)NC(=O)C1(Cc2ccccc2-c2ccccc2)CCCNC1 (configuration not stated),Percent Effect,"30.3 µM, […]",40.16%
CC(C)(C)C(O)CN1CCN(C(=O)c2cccc3ncccc23)CC1 (configuration not stated),Percent Effect,"30 µM, 30.03 µM",14.67%
Cc1cc(NCc2cn(C)nc2-c2cccnc2)n(C)n1,Percent Effect,"30.3 µM, […]",-18.07%
O=C1NCCCc2[nH]c(-c3nc(C4CC4)no3)nc21,Percent Effect,"30.3 µM, […]",0.06758%
Oc1cc(CCC2CCCCN2)cc(-c2ccncc2)c1 (configuration not stated),Percent Effect,"30 µM, 30.03 µM",12.39%
Oc1cc(CCC2CCCCN2)cc(-c2cccnc2)c1 (configuration not stated),Percent Effect,"30.3 µM, […]",51.21%
Nc1ccc(-c2cc(O)cc(CCC3CCCCN3)c2)cn1 (configuration not stated),Percent Effect,"30.3 µM, […]",30.15%
CC[C@@H](C)[C@H](NC(=O)NC1CCS(=O)(=O)C1)C(=O)NCc1ccncc1 (some centres not stated),Percent Effect,"30.3 µM, […]",-5.4%
CCNC(=O)CN(CC)S(=O)(=O)c1c(Br)cc2[nH]c(=O)oc2c1Cl,Percent Effect,"30.3 µM, […]",26.48%
CNC(=O)CN(C)S(=O)(=O)c1c(Br)cc2[nH]c(=O)oc2c1Cl,Percent Effect,"30.3 µM, […]",30.57%
COC(=O)C(C)CN(C)S(=O)(=O)c1c(Br)cc2[nH]c(=O)oc2c1Cl (configuration not stated),Percent Effect,"30.3 µM, […]",53.15%
COc1cc(OC)c(-c2nc3c([nH]2)c(C2CC2)nn3C)cc1OC,Percent Effect,"30.3 µM, […]",40.91%
CC(C)c1ncncc1C(=O)NCCN1CCOCC1,Percent Effect,"30.3 µM, […]",-51.02%
CC(C)c1cc(NC(=O)c2cccnc2)[nH]n1,Percent Effect,30 µM,2.786%
CC(C)c1cc(NC(=O)c2ccc([S+]([O-])C(C)C)cc2)[nH]n1 (configuration not stated),Percent Effect,30 µM,33.29%
Cc1ccc(C(=O)Nc2cc(C(C)C)n[nH]2)cn1,Percent Effect,"30 µM, 30.03 µM",-3.681%
CC(C)c1cc(NC(=O)c2ccncc2)[nH]n1,Percent Effect,30 µM,-9.457%
Cc1ccc(CC(=O)Nc2cc(C(C)C)n[nH]2)cn1,Percent Effect,30 µM,62.25%
CC(C)c1cc(NC(=O)c2ccc(C(=O)NC(C)(C)C)cc2)[nH]n1,Percent Effect,"30 µM, 30.03 µM",58.67%
CC(=O)N1CCC(NC(=O)Cc2nc3nc(C)cc(C)n3n2)CC1,Percent Effect,"30.3 µM, […]",9.867%
O=C(c1ccc(CN2CCCCC2)cc1)N1Cc2cnn(CCO)c2C1,Percent Effect,"30.3 µM, […]",4.685%
COCCNC(=O)Nc1ccc(-c2nc(C(C)C)no2)cc1,Percent Effect,"30.3 µM, […]",-5.463%
Cc1nn(C)c(Cl)c1C1CCCN1c1ncnc2c1CCC2 (configuration not stated),Percent Effect,"30.3 µM, […]",-27.23%
COc1c(C2CCCN2c2ncnc3c2CCC3)c(C)nn1C (configuration not stated),Percent Effect,"30.3 µM, […]",55.59%
Cc1nn(C)c(C)c1C1CCCN1c1ncnc2c1CCC2 (configuration not stated),Percent Effect,"30.3 µM, […]",30.84%
O=C(CN1CCSCC1c1ccccc1)N1CCCC1 (configuration not stated),Percent Effect,"30.3 µM, […]",-14.01%
O=c1ccc(-c2cccs2)nn1CN1CCCCCC1,Percent Effect,"30 µM, 30.03 µM",13.2%
Cc1cc(N2CCC(O)(CN(C)C)C2)c2cc3c(cc2n1)OCO3 (configuration not stated),Percent Effect,"30.3 µM, […]",-1.24%
COc1ccc(CN2Cc3cn(C)nc3C(COCC3CC3)C2)cc1 (configuration not stated),Percent Effect,"30.3 µM, […]",16.82%
Cn1cc(CN2Cc3cn(C)nc3C(COCC3CC3)C2)cn1 (configuration not stated),Percent Effect,"30.3 µM, […]",53.65%
Cn1cc2c(n1)C(COCC1CC1)CN(Cc1ccsc1)C2 (configuration not stated),Percent Effect,"30.3 µM, […]",-18.37%
CCN(CC1CCOC1)C(=O)Nc1ccc(N2CCCC2)nc1 (configuration not stated),Percent Effect,"30 µM, 30.03 µM",21.14%
COCCN(Cc1cnn(C)c1)C(=O)C1CCCN(C2CCOCC2)C1 (configuration not stated),Percent Effect,"30.3 µM, […]",2.022%
CC(C)c1nnc2n1CCN(C(=O)CN1Cc3ccccc3C1=O)C2,Percent Effect,"30 µM, 30.03 µM",-6.489%
COc1cccc(NC(=O)CNc2ccc(C(=O)N(C)C)c(Cl)c2)c1,Percent Effect,"30.3 µM, […]",28.32%
CC(CC(=O)Nc1ccc(C(=O)N(C)C)c(Cl)c1)n1cccc1 (configuration not stated),Percent Effect,"30.3 µM, […]",51.53%
CC(C)CNC(=O)c1ccc(NC(=O)NC(C)C)cc1Cl,Percent Effect,"30.3 µM, […]",-0.4257%
CCCN1CCCCC1C(=O)Nc1ccc(-c2nnc[nH]2)cc1 (configuration not stated),Percent Effect,"30.3 µM, […]",6.317%
CC(C)N(CC(=O)Nc1ccc(Br)cc1Cl)Cc1cccnc1,Percent Effect,"30.3 µM, […]",0.9398%
Cc1ccnc(CNC(=O)C2CC(=O)N(CCN(C)C)C2)c1 (configuration not stated),Percent Effect,"30.3 µM, […]",7.855%
CNc1nccc(C2CCCCN2Cc2cnn3cccnc23)n1 (configuration not stated),Percent Effect,"30.3 µM, […]",53.78%
c1cnc2c(CN3CCCCC3c3ccncn3)cnn2c1 (configuration not stated),Percent Effect,"30.3 µM, […]",9.705%
CN(C)c1nccc(C2CCCCN2Cc2cnn3cccnc23)n1 (configuration not stated),Percent Effect,"30.3 µM, […]",15.49%
Cc1csc2c(=O)n(CCN3CCC(c4ccccc4)CC3)cnc12,Percent Effect,"30.3 µM, […]",-32.46%
Cc1nccn1CCCN1CCCC(c2nccn2CC2CCC2)C1 (configuration not stated),Percent Effect,"30.3 µM, […]",28.26%
Cc1nccn1CCCN1CCCC(c2ccccc2)C1 (configuration not stated),Percent Effect,"30.3 µM, […]",72.11%
